Bioassay records as filed in PubChem BioAssay.
A selection follows.
aSyn UTR act: Activators working through SNCA 5'UTR binding (MLPCN). alpha-synuclein 5'UTR reporter, activators screen. activity score, % (tested at 7.5 µM), hits read low. 300,000 tested, 7.1% active; in the data active = activity score below about -60%
Active calls of the source: *.

SMILES	aSyn UTR act
Cc1ccc(CN2C(=O)/C(=C\c3ccc(C(=O)NCc4cccnc4)cc3)Oc3ccccc32)cc1	101
COc1ccc(/C(N)=N/OC(=O)c2ccc(C)c([N+](=O)[O-])c2)cc1OC	-126*
Cn1cccc1-c1nc2ccc(NC(=O)c3cccs3)cc2[nH]1	-115*
NNc1nc2c(-c3ccc(F)cc3)nnn2c2ccccc12	-141*
Cc1cccc(/C=C(\C(=O)C(=O)O)c2ccc3ccccc3n2)c1	-118*
CC(/C=N/NC(=O)c1cccnc1)=C\c1ccccc1	-124*
COc1ccc(-c2nnn(Cc3ccccc3)n2)cc1	-168*
CC(C)(C)Nc1nc(Cl)nc(Nc2ccccc2)n1	-136*
COc1ccc(-c2cnn3c4c(c(C)nc23)CCN4C(C)C)cc1OC	-70*
Cc1ccc(-n2c(C)cc(C(=O)COC(=O)c3c(C)noc3C)c2C)cc1	-199*
Nc1nc(Nc2ccccc2F)nc(N2CCCC2)c1[N+](=O)[O-]	-131*
C/C(=N\NC(=O)COc1ccccc1[N+](=O)[O-])c1cccs1	-146*
Cc1ccc(NC(=O)c2snc3ccc(Cl)cc23)cc1C	-216*
O=C(N/N=C/c1cc(Br)c(Br)o1)c1ccc2c(c1)OCCO2	-135*
O=C(CSc1nncs1)Nc1ccc2c(c1)OCCO2	-102*
COC(=O)N/N=C\c1ccccc1OC/C=C/c1ccccc1	-123*
Clc1cccc(CSc2ncn(-c3ccccc3)n2)c1	-67*
O=[N+]([O-])c1ccccc1/C=N/Nc1nccnc1Cl	-184*
O=C(c1ccc(Cl)cc1)C(CN1CCCCC1)c1ccccc1 (stereo not drawn)	-106*
COc1ccccc1OCC(=O)N/N=C1\CCc2ccccc21	-143*
O=C(O)c1ccc(/C=N/Nc2ccc(C(F)(F)F)cn2)cc1	-172*
COc1ccc2cc(C(N)=O)c(=Nc3ccc(C)cc3)oc2c1	-62*
COc1cccc(N=c2oc3ccccc3cc2-c2nc3ccccc3[nH]2)c1	-80*
CCOC(=O)c1c(C)nc2sc(C(=O)Nc3ccc(C(C)=O)cc3)c(N)c2c1-c1ccc(OC)cc1	-90*
O=C(Nc1ccccc1F)Nc1ccc([N+](=O)[O-])cc1Cl	-125*
SMILES	aSyn UTR act
COc1ccc2occ(C(=O)c3cccs3)c2c1	-242*
COc1ccc2c(c1)CCC/C2=N\NC(=O)c1ccoc1C	-70*
COc1cc(C=O)ccc1OCC(=O)Nc1ccc2c(c1)OCO2	-90*
O=C(Cc1ccccc1)Nc1ccc(-c2nnc(-c3ccco3)o2)cc1	-77*
O=C(NC(=S)Nc1ccccn1)c1cccc([N+](=O)[O-])c1	-89*
CCN(CC)C(=O)c1cc2c(=O)n3ccccc3nc2s1	-125*
O=C(Nc1ccccc1)C1=C[C@@H](c2ccc3c(c2)OCO3)C[C@@H](OCCCCO)O1	-112*
CCCCCCNC(=O)Nc1ccccc1	-88*
CCCOc1ccc(NC(=O)c2cc3cc(C)ccc3[nH]2)cc1	-71*
O=C(COC(=O)c1cccc(O)c1)c1ccccc1	-69*
Cc1cccc2sc(NNC(=O)c3ccc(S(=O)(=O)N4CC(C)CC(C)C4)cc3)nc12 (stereo not drawn)	81
COc1cccc(-c2csc(NC(=O)Nc3ccccc3)n2)c1	-166*
CNC[C@@H](Cc1ccccc1)NC[C@@H](CC1CCCCC1)NCCCc1ccccc1	125
N#Cc1c(NC(=O)c2cnccn2)sc2c1CCCC2	-128*
Nc1nc(Cl)nc2c1ncn2[C@H]1C[C@H](O)[C@@H](CO)O1	84
CSc1ccccc1NC(=O)Nc1ccc(Cl)cc1	-190*
O=C(Nc1ccc(Cl)cc1)Nc1cccnc1	-66*
CN(C)/C=C/c1oc2ccc(O)cc2c1[N+](=O)[O-]	-86*
CC1CN(S(=O)(=O)c2cc(C(=O)NCCC3=CCCCC3)ccc2Cl)CC(C)O1 (stereo not drawn)	-85*
Nc1nc(NCCOCCO)nc(NC2CCCCC2)c1[N+](=O)[O-]	68
Cc1cccc(C(=O)NC2CCCCCCC2)c1	-214*
CCOC(=O)CNC(=O)c1ccc(SCC)cc1	-91*
O=C(CCl)NCCN1C(=O)S/C(=C\c2cccnc2)C1=O	-99*
Cc1cc(NC(=O)c2nn(C)c(C)c2Br)no1	-87*
O=C(COc1ccccc1C(=O)c1cnn(-c2ccccc2)c1)Nc1ccc2ccccc2c1	-136*
SMILES	aSyn UTR act
COc1ccc2nc(NCc3ccccc3)[nH]c2c1	-80*
O=C(Nc1cccnc1Cl)c1cc2ccccc2o1	-166*
O=C(OCC(=O)c1c[nH]c2ccccc12)c1ccco1	-102*
CCc1c(C(=O)Nc2ccc(C)c(C)c2)[nH]c(C)c1C(C)=O	-146*
O=C(Nc1cccc(O)c1)c1ccc([N+](=O)[O-])cc1Cl	-86*
O=C(CNC(=O)c1ccccc1Cl)c1ccccc1	-113*
CCOc1ccc(NC(=O)c2cc3ccccc3cc2OC)cc1	-133*
COc1ccc2c(c1OC)C(=O)OC2Nc1nc(-c2cc3cc(Br)ccc3oc2=O)cs1 (stereo not drawn)	-221*
O=C(c1ccncc1)N1N=C(c2ccc(Cl)cc2)CC1c1ccccc1O (stereo not drawn)	-128*
CCOc1ccc(N/C(C)=C/C(=O)c2ccc(C)o2)cc1	-79*
COCc1nc2oc3ccc(C)cc3c(=O)c2cc1C(=O)OC	-270*
CC(C)c1ccc(OCc2ccc(C(=O)N3CCCC3)o2)cc1	-144*
CSc1nc(N)n2nc(-c3ccccc3)cc2n1	-119*
CCCNC(=O)c1ccc2c(=O)c(O)c(-c3ccsc3)[nH]c2c1	87
COc1ccc(Cc2nnc(NC(=O)c3ccco3)s2)cc1	-62*
CC1(C)CCC(=O)N2CC[C@H]3C[C@H](OC(=O)Nc4ccc(Br)cc4)C[C@@H]1[C@H]32	-68*
C=CCn1cnc2c(NCc3ccccc3)ncnc21	-76*
CCOCCCNC(=O)c1ccc(Br)cc1	-84*
CCC(=O)NCCc1nc2cc(NC(=O)c3ccccc3OC)ccc2n1C	-71*
COc1ccc(-c2csc(N3CCSCC3)n2)cc1	-225*
COc1ccccc1C(=O)Nc1ccc2c(c1)nc(CCNC(=O)c1ccco1)n2C	-295*
c1ccc(N=Nc2ccc3cccccc2-3)cc1	-259*
CCC(C)(C)C1CCC(=NNc2nc3ccccc3[nH]2)CC1 (stereo not drawn)	-69*
O=C1CCN(Cc2ccccc2)CCN1CCOc1ccccc1	-99*
O=C(Nc1ccccc1)Nc1ccc2ocnc2c1	-117*
SMILES	aSyn UTR act
Cc1coc2c1C(=O)C(=O)c1c-2ccc2c1CCCC2(C)C	63
COc1ccccc1-c1ccc(NC2CCCC2)nn1	-120*
O=C(Nc1ccon1)c1ccc(OC2CCCC2)cc1	-102*
COc1ccc(-c2cn3cc(C)ccc3n2)cc1F	77
COc1ccc(C(=O)Cn2cnc3ccccc3c2=O)c(OC)c1	-96*
COc1ccc(N=Nc2[nH]c3ccc(C)cc3c2O)cc1	-125*
CCC(=O)N(c1ccc(C(=O)O)cc1)c1nc(-c2ccc(OC)cc2)c(C)s1	-185*
O=C(Cn1cc(C(F)(F)F)cc(Cl)c1=O)NCc1ccc(F)cc1	-81*
O=C(CN1C(=O)S/C(=C\C=C\c2ccccc2)C1=O)NC1CCS(=O)(=O)C1 (stereo not drawn)	-169*
Cc1cccnc1N(C(=O)Nc1cccc(Cl)c1)C1=NCC(C)(C)S1	-66*
CCOC(=O)c1nn(-c2ccc(C)c(C)c2)cc1O	-141*
